12-LOX inh: Primary qHTS assay for inhibitors of human arachidonate 12S-lipoxygenase (ALOX12): Round 2 | purified 12hLO, xylenol orange hydroperoxide absorbance | Potency, µM (series often up to 108 µM), most hits filed as inhibitors | 1.1% of 580,000 active | Polyunsaturated fatty acid lipoxygenase ALOX12 (Homo sapiens), P18054
Target sequence (P18054 whole entry, looked up): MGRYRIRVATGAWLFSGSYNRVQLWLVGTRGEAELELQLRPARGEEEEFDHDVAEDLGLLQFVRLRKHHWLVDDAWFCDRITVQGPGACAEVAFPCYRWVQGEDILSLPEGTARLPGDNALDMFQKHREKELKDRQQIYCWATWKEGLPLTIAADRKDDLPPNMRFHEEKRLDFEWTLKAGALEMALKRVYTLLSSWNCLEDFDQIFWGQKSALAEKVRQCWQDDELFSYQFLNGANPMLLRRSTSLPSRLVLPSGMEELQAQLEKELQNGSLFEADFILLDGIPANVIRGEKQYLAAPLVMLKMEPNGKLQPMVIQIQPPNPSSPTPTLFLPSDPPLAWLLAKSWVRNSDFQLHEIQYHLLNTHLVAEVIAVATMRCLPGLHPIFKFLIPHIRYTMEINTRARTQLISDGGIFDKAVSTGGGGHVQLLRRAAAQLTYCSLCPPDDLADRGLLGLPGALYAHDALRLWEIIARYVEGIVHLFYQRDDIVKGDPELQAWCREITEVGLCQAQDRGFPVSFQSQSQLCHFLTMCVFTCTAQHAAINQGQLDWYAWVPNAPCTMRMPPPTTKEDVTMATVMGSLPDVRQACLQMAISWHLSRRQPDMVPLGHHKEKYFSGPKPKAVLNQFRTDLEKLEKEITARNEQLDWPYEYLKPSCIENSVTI
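Purified human 12hLO at 150 nM in 25 mM Hepes, 0.01% Triton X-100, pH 7.0, preincubated 15 min at room temperature with compound. Reaction started with 40 uM arachidonic acid, 30 min at room temperature. Hydroperoxide measured by Fe-xylenol orange, 573/405 nm absorbance ratio.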
TDP1 cell noCPT: qHTS for Inhibitors of human tyrosyl-DNA phosphodiesterase 1 (TDP1): qHTS in cells in absence of CPT; 15% of 420,000 active; Potency, µM (titrated, usually from 46.2 µM), most hits filed as inhibitors; DT40 Tdp1-/- hTDP1 cells, no CPT, ATP luminescence, 48 h; further: nearly all actives have a fitted effect of over 55% in size
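Growth kinetics read by CellTiter-Glo luminescence after ≥48 hr at 37 °C. Cells: DT40 Tdp1-/- stably carrying human TDP1, 400 per well, compound exposure in the absence of CPT (DMSO vehicle).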
HT1080 IDH1KD tx: qHTS for induction of synthetic lethality in tumor cells producing 2HG: qHTS for the HT-1080-IDH1KD cell line. HT-1080 IDH1 knockdown viability, ATP luminescence, 48 h. Potency, µM (series often up to 46.1 µM), most hits filed as cytotoxic. 2% of 360,000 active
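HT-1080-IDH1KD cells (IDH1 knocked down), 750/well in RPMI with 5% FBS, treated with compound 48 h at 37 degrees C. Viability by CellTiter-Glo luminescence, normalised to DMSO and no-cell wells; concentration-response curves classed.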
DT40 TDP1 CPT: qHTS for Inhibitors of human tyrosyl-DNA phosphodiesterase 1 (TDP1): qHTS in cells in presence of CPT; chicken DT40 Tdp1-/-;hTDP1 cells + 20 nM CPT, ATP luminescence, 48 h; Potency, µM (highest dose often 46.2 µM), actives largely listed as inhibitors; 12% of 420,000 active; AID 686979, 2013; further: nearly all actives have a fitted effect of over 55% in size
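Chicken DT40 Tdp1-/- cells complemented with human TDP1, 400 cells/well, exposed to compounds plus 20 nM camptothecin for at least 48 h at 37 C; viability read as ATP content by CellTiter-Glo luminescence.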
IL1B secr inh: qHTS for Inhibitors of Inflammasome Signaling: IL-1-beta AlphaLISA Primary Screen | THP-1 LPS/ATP IL-1B secretion, AlphaLISA, 16 h; active compounds read low | activity change, % at 57.5 µM | 4.7% of 360,000 active | AID 743279, 2014; in the data active means activity change below about -50%; inconclusive means mostly about -30% to -49%
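THP-1 cells pretreated 1 hr with compounds (up to 57.5 uM final), then stimulated with LPS (250 ng/mL final) plus ATP (1.25 mM final); secreted IL-1B measured by AlphaLISA after 16 hr, decreased signal indicating inhibition.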
HT1080NT lethal: qHTS for induction of synthetic lethality in tumor cells producing 2HG: qHTS for the HT-1080-NT fibrosarcoma cell line | HT-1080-NT fibrosarcoma viability, CellTiter-Glo ATP luminescence, 48 h | Potency, µM (highest dose often 46.1 µM), usual class: cytotoxic | 1.6% of 360,000 active | AID 686970, 2013;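 further: NT is the 2HG producing partner of a matched IDH1 knockdown line; nearly all actives have a fitted effect of over 55% in size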
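Viability by CellTiter-Glo luminescence after 48 h compound exposure at 37C of HT-1080-NT cells (750/well, RPMI, 5% FBS). % activity scaled between DMSO wells and medium-only wells, then curve-fitted and categorized by curve class.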
Hits are given with their value. The full list was thinned out, with hits kept by preference. Unless noted, the call rests on the fitted dose curve; in most records, active means well fitted curve in the direction sought with a large enough effect; inconclusive means small, poorly fitted or top-dose-only effect, or another doubt; inactive means no such curve, though single readings can be large; an effect the other way counts as inactive or inconclusive.

COc1ccc(C(=O)Nc2cc([N+](=O)[O-])ccc2N2CCN(C)CC2)cc1 was read as 12-LOX inh inactive, TDP1 cell noCPT inconclusive, HT1080 IDH1KD tx inactive, DT40 TDP1 CPT 11µM, IL1B secr inh inactive and HT1080NT lethal inactive.
COCc1c(C(=O)Nc2ccc(S(=O)(=O)C(F)F)cc2)oc2ccccc12 was read as 12-LOX inh inactive.
CN(C(=O)c1ccccc1F)C(c1ccccc1)c1ccccc1 was read as 12-LOX inh inactive, TDP1 cell noCPT 16µM, HT1080 IDH1KD tx inactive, DT40 TDP1 CPT 10µM, IL1B secr inh inactive and HT1080NT lethal inactive.
`COc1ccccc1C(NC(=O)C1CCN(CCOc2ccc(Cl)cc2Cl)CC1)c1ccccn1` (stereo not drawn) gave 12-LOX inh inconclusive, TDP1 cell noCPT inconclusive, HT1080 IDH1KD tx 15µM, DT40 TDP1 CPT inconclusive, IL1B secr inh inactive and HT1080NT lethal inconclusive.
For COc1ccc(NC(=O)Cn2ccn(-c3ccc(OC)cc3)c2=O)cc1 the results were 12-LOX inh inactive.
N#Cc1ccc(C(C(=O)NCc2ccccc2)n2c(=O)c(-c3cc4ccccc4[nH]3)nc3ccccc32)cc1 (stereo not drawn) was read as 12-LOX inh inactive, TDP1 cell noCPT 9.2µM, HT1080 IDH1KD tx inactive, DT40 TDP1 CPT 12µM, IL1B secr inh inactive and HT1080NT lethal inactive.
Screening CN(C)C[C@@H]1CN(S(C)(=O)=O)C[C@H]1NC(=O)c1ccc(Cn2ccnc2)o1 returned 12-LOX inh inactive.
For CCNC(=O)CNC(=O)c1cc(Br)ccc1F the results were 12-LOX inh inactive.
Screening O=C(O)/C=C/c1nccs1 returned 12-LOX inh inactive.
`COc1ccc(CCN(C)CCC(=O)Nc2cccc(C)c2)cc1OC` gave 12-LOX inh inactive, TDP1 cell noCPT inactive, HT1080 IDH1KD tx inactive, DT40 TDP1 CPT inactive, IL1B secr inh inactive and HT1080NT lethal inactive.
`c1ccc(CN2CCN(C3=Nc4cccc5cccc3c45)CC2)cc1` gave 12-LOX inh inactive, TDP1 cell noCPT inconclusive, HT1080 IDH1KD tx inactive, DT40 TDP1 CPT inconclusive, IL1B secr inh -90 and HT1080NT lethal inactive.
`CC(=O)c1c(C)oc2ccc(N(C(C)=O)S(=O)(=O)c3ccc(F)cc3C)cc12` gave 12-LOX inh inactive, TDP1 cell noCPT 16µM, HT1080 IDH1KD tx inactive, DT40 TDP1 CPT 12µM, IL1B secr inh inactive and HT1080NT lethal inactive.
`COc1ccccc1-c1[nH]nc2ncc(-c3ccnn3C)nc12` gave 12-LOX inh inactive.
`N#Cc1c(-c2ccc(Cl)cc2)n(O)c2ccccc12` gave TDP1 cell noCPT 3.26µM, HT1080 IDH1KD tx 14.6µM, DT40 TDP1 CPT 3.26µM, IL1B secr inh -54.3 and HT1080NT lethal 10.3µM.
Screening COc1ccc(C(CNC(=O)COc2cc(C)c(Cl)c(C)c2)N2CCCCC2)cc1 (stereo not drawn) returned 12-LOX inh inconclusive, TDP1 cell noCPT 16.4µM, HT1080 IDH1KD tx inactive, DT40 TDP1 CPT 23.1µM, IL1B secr inh inconclusive and HT1080NT lethal inactive.
For CCc1ccc(S(=O)(=O)NCc2csc(-c3ccccc3)n2)s1 the results were 12-LOX inh inactive, TDP1 cell noCPT inconclusive, HT1080 IDH1KD tx inactive, DT40 TDP1 CPT inconclusive, IL1B secr inh inactive and HT1080NT lethal inactive.
For Cc1nn(-c2nc3c(c(=O)n(CC(N)=O)c(=O)n3C)n2CCc2ccccc2)c(C)c1C the results were 12-LOX inh inactive.
For CC(C)(C)c1ccc(OCC(O)CN2CCN(C(=O)c3ccccc3)CC2)cc1 (stereo not drawn) the results were 12-LOX inh inactive, TDP1 cell noCPT 20.6µM, HT1080 IDH1KD tx inactive, DT40 TDP1 CPT 16.4µM, IL1B secr inh inactive and HT1080NT lethal inactive.
Screening Cc1cccc(CNC(=O)Cn2nc(C)c3nn(-c4ccc(Cl)cc4)c(C)c3c2=O)c1 returned 12-LOX inh inconclusive, TDP1 cell noCPT 18µM and DT40 TDP1 CPT 21µM.
Screening Cc1ccc(Nc2n[nH]c(=S)s2)c(C)c1 returned 12-LOX inh 25.1µM, TDP1 cell noCPT inconclusive, HT1080 IDH1KD tx inactive, DT40 TDP1 CPT inactive, IL1B secr inh inactive and HT1080NT lethal inactive.
For CCCCCCC1(C)NC(=S)N(c2ccccc2)N1 (stereo not drawn) the results were 12-LOX inh inconclusive, TDP1 cell noCPT inconclusive, HT1080 IDH1KD tx inconclusive, DT40 TDP1 CPT inactive, IL1B secr inh inactive and HT1080NT lethal inactive.
Screening Cn1cc(/C=N/n2cnc3sc4c(c3c2=O)CCCC4)c2ccccc21 returned 12-LOX inh inactive, TDP1 cell noCPT 10.3µM, HT1080 IDH1KD tx inactive, DT40 TDP1 CPT 13µM, IL1B secr inh inactive and HT1080NT lethal inactive.
Screening CCOc1ccc(N/C(=C\C(=O)c2ccccc2)c2ccccc2)cc1 returned 12-LOX inh inactive.
For CCCN1C2=NCCN2c2cc(C)c(C)cc21 the results were 12-LOX inh inactive, TDP1 cell noCPT 23.1µM, HT1080 IDH1KD tx inactive, DT40 TDP1 CPT inactive, IL1B secr inh inactive and HT1080NT lethal inactive.
COc1ccc(CNC(=O)C2(C)Cc3c(-c4ccccc4)ccnc3O2)cc1OC (stereo not drawn) was read as 12-LOX inh inactive, TDP1 cell noCPT inconclusive, HT1080 IDH1KD tx inactive, DT40 TDP1 CPT inconclusive, IL1B secr inh inactive and HT1080NT lethal inactive.
`COc1ccc(C2=C/C(=C\c3ccc(OC(C)=O)cc3)C(=O)O2)cc1` gave 12-LOX inh inactive, TDP1 cell noCPT inactive, HT1080 IDH1KD tx inactive, DT40 TDP1 CPT inactive, IL1B secr inh inactive and HT1080NT lethal inactive.
`CC(C)c1cc(N)n[nH]1` gave 12-LOX inh inactive.
`COCC(=O)Nc1nc(-c2ccccc2)c(C)s1` gave 12-LOX inh inconclusive, TDP1 cell noCPT inactive, HT1080 IDH1KD tx inactive, DT40 TDP1 CPT inactive, IL1B secr inh inactive and HT1080NT lethal inactive.
`Cc1ccccc1OCC(=O)N/N=C/c1cccc(Oc2ccc([N+](=O)[O-])cc2[N+](=O)[O-])c1` gave 12-LOX inh inactive, TDP1 cell noCPT 21µM, HT1080 IDH1KD tx inactive, DT40 TDP1 CPT 15µM, IL1B secr inh -96 and HT1080NT lethal inactive.
Screening Cc1ccc(C(NC(=O)C2CCN(CCOc3ccc(Cl)cc3)CC2)c2ccccn2)cc1 (stereo not drawn) returned 12-LOX inh inconclusive, TDP1 cell noCPT inconclusive, HT1080 IDH1KD tx inconclusive, DT40 TDP1 CPT inconclusive, IL1B secr inh -70 and HT1080NT lethal inconclusive.
Cc1nnc(N2CCN(c3ccc(Cl)cc3)CC2)c2c1nnn2Cc1ccc(F)cc1 was read as 12-LOX inh inactive, TDP1 cell noCPT 2.6µM and DT40 TDP1 CPT inconclusive.
Screening Cc1oc(-c2ccccc2F)nc1CN1CCC(C(=O)NCc2ccco2)CC1 returned 12-LOX inh inactive, TDP1 cell noCPT inactive, HT1080 IDH1KD tx inactive, DT40 TDP1 CPT inactive, IL1B secr inh inactive and HT1080NT lethal inactive.
CCCCCCN[C@H]1CCC2C3CC=C4C[C@@H](O)CC[C@]4(C)C3CC[C@@]21C (stereo partly drawn) was read as 12-LOX inh inconclusive, TDP1 cell noCPT inconclusive, HT1080 IDH1KD tx inconclusive, DT40 TDP1 CPT 16.4µM, IL1B secr inh inactive and HT1080NT lethal inactive.
For Cc1cccc(NC(=O)CSc2nc(-c3ccccc3)cn2-c2ccccc2)c1C the results were 12-LOX inh inconclusive, TDP1 cell noCPT 23µM and DT40 TDP1 CPT inconclusive.
Screening CN(Cc1ccc2c(c1)OCO2)c1nc(-c2cccnc2)nc2ccccc12 returned 12-LOX inh inactive.
Screening COc1ccccc1-c1nnc([C@H]2CCN(C(=O)c3ccccc3)C2)o1 returned 12-LOX inh inactive.

Screens deposited in PubChem BioAssay by National Center for Advancing Translational Sciences (NCATS).
